This is part of a sample that, as a whole, favours compounds with a hit. Of some 79,000 tested, about 15% had one in any assay. Activity calls are given as the source filed them. No stated cut-off is given here; in the data, active means growth inhibition above about 70%; inactive means the rest.
Key:
[1] = NCI Yeast Anticancer Drug Screen. Data for the rad50 strain (AID 155);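 further: 0% = growth of vehicle-only cultures of the same strain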; settings: S. cerevisiae rad50 strain growth inhibition, active compounds read high
Procedure, shortened: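 DNA repair mutant yeast, compound exposure, growth read-out; inhibition is taken relative to vehicle.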

[2] = NCI Yeast Anticancer Drug Screen. Data for the mec2-1 strain (AID 157); settings: S. cerevisiae mec2-1 strain, active compounds read high
Procedure, shortened: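 Strain: mec2-1 (DNA repair/cell cycle alteration). Compound exposure, then growth measured; inhibition expressed relative to vehicle.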

[3] = NCI Yeast Anticancer Drug Screen. Data for the sgs1 mgt1 strain (AID 161);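 further: 0% = growth of cultures given vehicle only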; settings: S. cerevisiae sgs1 mgt1 strain, active compounds read high
Procedure, shortened: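 Genetically altered yeast, compound exposure, growth inhibition relative to vehicle.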

[4] = NCI Yeast Anticancer Drug Screen. Data for the cln2 rad14 strain (AID 165);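 further: 0% = growth equal to vehicle treated cultures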; settings: S. cerevisiae cln2 rad14 strain, active compounds read high
Procedure, shortened: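 Compounds are applied to the cln2 rad14 yeast strain, and growth is then compared with that of vehicle-treated cultures to give inhibition.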

[5] = NCI Yeast Anticancer Drug Screen. Data for the bub3 strain (AID 167); settings: S. cerevisiae bub3 mutant strain, active compounds read high
Procedure, shortened: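 In this screen, a yeast mutant lacking normal mitotic checkpoint function is challenged with compound. Relative growth versus vehicle gives the inhibition value.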

[6] = NCI Yeast Anticancer Drug Screen. Data for the mlh1 rad18 strain (AID 175); settings: S. cerevisiae mlh1 rad18 strain growth inhibition, active compounds read high
Procedure, shortened: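 Read-out is yeast growth inhibition, calculated against vehicle-only controls. The compound was applied to a strain engineered with DNA damage repair alterations.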

[7] = at 5.0 µM (retest, dose inferred, filed as 0.5)
[8] = at 50.0 µM (retest, dose inferred, filed as 5.0)

Measured: growth inhibition

O=C(CBr)NC1CCCCC1
active: [1]; [8] 93% | [1]; at 50.0 µM 81% | [2]; [8] 94% | [2]; at 50.0 µM 90.6% | [3]; [8] 93% | [3]; at 50.0 µM 82.8% | [4]; [8] 91% | [5]; [8] 94% | [5]; at 50.0 µM 85.2% | [6]; [8] 96% | [6]; at 50.0 µM 93%
inactive: [1]; [7] 1% | [2]; [7] 4% | [3]; [7] 4% | [4]; [7] 2% | [4]; at 50.0 µM 60% | [5]; [7] 6% | [6]; [7] -2%

C[CH2][Sn]1([CH2]C)[O]C(=O)CC(=O)[O]1
inactive: [1]; [7] 18% | [1]; [8] 37% | [1]; at 50.0 µM 48.2% | [2]; [7] 10% | [2]; [8] 35% | [3]; [7] 14% | [3]; [8] 55% | [3]; at 50.0 µM 37.8% | [4]; [7] 20% | [4]; [8] 19% | [4]; at 50.0 µM 65.8% | [5]; [7] 15% | [5]; [8] 54% | [5]; at 50.0 µM 59.1% | [6]; [7] 16% | [6]; [8] 24% | [6]; at 50.0 µM 16.5%
active: [2]; at 50.0 µM 70.6%

CN1C(=O)C23CC4=CC=CC(O)C4N2C(=O)C1(CO)SS3 (configuration not stated)
active: [1]; [7] 99% | [1]; [8] 99% | [1]; at 50.0 µM 92.8% | [2]; [7] 99% | [2]; [8] 100% | [2]; at 50.0 µM 95% | [3]; [7] 99% | [3]; [8] 100% | [3]; at 50.0 µM 93.2% | [4]; [7] 99% | [4]; [8] 99% | [4]; at 50.0 µM 92.5% | [5]; [7] 99% | [5]; [8] 99% | [5]; at 50.0 µM 93.5% | [6]; [7] 99% | [6]; [8] 99% | [6]; at 50.0 µM 93.5%

O=[N+]([O-])c1ccc(CS(=O)(=O)C(Cl)(Cl)Cl)o1
active: [1]; [8] 99% | [1]; at 50.0 µM 95.5% | [2]; [8] 100% | [2]; at 50.0 µM 98.5% | [3]; [8] 99% | [3]; at 50.0 µM 97.5% | [4]; [8] 99% | [4]; at 50.0 µM 94% | [5]; [8] 98% | [5]; at 50.0 µM 90.3% | [6]; [8] 99% | [6]; at 50.0 µM 98.8%
inactive: [1]; [7] 39% | [2]; [7] 25% | [3]; [7] 16% | [4]; [7] 3% | [5]; [7] 8% | [6]; [7] 18%

O=P(O)(Oc1ccccc1)Oc1ccccc1.[Ag]
inactive: [1]; [7] 36% | [2]; [7] 37% | [6]; [7] 37%
active: [1]; [8] 71% | [1]; at 50.0 µM 92.2% | [2]; [8] 87% | [2]; at 50.0 µM 94% | [3]; [7] 99% | [3]; [8] 98% | [3]; at 50.0 µM 94% | [4]; [7] 70% | [4]; [8] 99% | [4]; at 50.0 µM 93% | [5]; [7] 100% | [5]; [8] 99% | [5]; at 50.0 µM 92.8% | [6]; [8] 86% | [6]; at 50.0 µM 92.3%

O=[As]c1ccccc1O (configuration not stated)
inactive: [1]; [7] 1% | [2]; [7] 0% | [3]; [7] 2% | [4]; [7] -9% | [5]; [7] -5% | [6]; [7] -1%
active: [1]; [8] 96% | [1]; at 50.0 µM 96.6% | [2]; [8] 98% | [2]; at 50.0 µM 98.1% | [3]; [8] 98% | [3]; at 50.0 µM 90.3% | [4]; [8] 98% | [4]; at 50.0 µM 92.2% | [5]; [8] 97% | [5]; at 50.0 µM 97.3% | [6]; [8] 98% | [6]; at 50.0 µM 96.5%

COc1cccc(C2N(Cc3ccc(N(CCCl)CCCl)cc3C)CCCN2Cc2ccc(N(CCCl)CCCl)cc2C)c1O
inactive: [1]; [7] 7% | [1]; at 50.0 µM 27.6% | [2]; [7] -2% | [2]; at 50.0 µM 10.2% | [3]; [7] -2% | [3]; at 50.0 µM 64.5% | [4]; [7] -5% | [4]; at 50.0 µM -12.6% | [5]; [7] -6% | [5]; at 50.0 µM 0.75% | [6]; [7] 8% | [6]; at 50.0 µM 40.1%
active: [1]; [8] 94% | [2]; [8] 96% | [3]; [8] 97% | [4]; [8] 82% | [5]; [8] 89% | [6]; [8] 93%

CCCCSc1ccc(C(SCCN(CC)CC)c2ccccc2)cc1 (configuration not stated)
inactive: [1]; [7] 12% | [2]; [7] 11% | [3]; [7] 45% | [4]; [7] 32% | [5]; [7] 36% | [6]; [7] 27%
active: [1]; [8] 99% | [1]; at 50.0 µM 99.8% | [2]; [8] 100% | [2]; at 50.0 µM 99.8% | [3]; [8] 100% | [3]; at 50.0 µM 99.8% | [4]; [8] 99% | [4]; at 50.0 µM 99.8% | [5]; [8] 99% | [5]; at 50.0 µM 99.7% | [6]; [8] 99% | [6]; at 50.0 µM 99.7%

CC(Cl)CN1COc2c3c(c4ccccc4c2C1)CN(CC(C)Cl)CO3 (configuration not stated)
inactive: [1]; [7] 0% | [2]; [7] 2% | [2]; at 50.0 µM 68.8% | [3]; [7] -3% | [4]; [7] 0% | [5]; [7] 0% | [5]; at 50.0 µM 66.4% | [6]; [7] 0%
active: [1]; [8] 98% | [1]; at 50.0 µM 83.7% | [2]; [8] 99% | [3]; [8] 99% | [3]; at 50.0 µM 82.8% | [4]; [8] 95% | [4]; at 50.0 µM 77.5% | [5]; [8] 98% | [6]; [8] 97% | [6]; at 50.0 µM 81.8%

— PubChem BioAssay (NCI)
